Experimental data from PubChem BioAssay (NCI).
About 83,000 compounds went through this panel and 20% of them were active in at least one assay; those are over-represented in the sample as a whole.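 Values shown are percent growth following 48 h exposure of cells in 96-well plates to a single concentration of compound; below 10 was considered active.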 The source made the active and inactive calls.

What was measured:
Test in all cases: NCI-60 one-dose screen, 48 h (100 = growth as untreated, 0 = no growth, -100 = all killed)
Conditions in all cases: 10 µM unless noted
[1] = test system: SK-MEL-2 melanoma
[2] = test system: EKVX NSCLC
[3] = test system: SN12C renal
[4] = test system: UO-31 renal
[5] = test system: TK-10 renal
[6] = test system: ACHN renal
[7] = test system: CAKI-1 renal
[8] = test system: A498 renal
[9] = test system: CCRF-CEM leukemia
[10] = test system: MOLT-4 leukemia

Measured: growth

N#Cc1c(N)nc2c(C#N)c(NC(=O)c3ccccc3)nn2c1-c1ccccc1
inactive: [1] 101% | [2] 71.9% | [3] 91.7% | [4] 61.3% | [5] 135% | [6] 89.6% | [7] 91% | [8] 59.1% | [9] 57.2% | [10] 74.9%

CCC1(C2CCCC2)NC(=O)NC1=O (stereo not given)
inactive: [1] 102% | [2] 105% | [3] 99% | [4] 87.4% | [5] 113% | [6] 93.8% | [7] 100% | [8] 100% | [9] 87.8% | [10] 110%

O=[N+]([O-])c1ccc(N2c3ccncc3Sc3ccncc32)cc1
inactive: [1] 93.8% | [2] 88.7% | [3] 99% | [4] 56.9% | [5] 105% | [6] 93.7% | [7] 87.8% | [8] 112% | [9] 101% | [10] 104%

CC(=O)N1C(=S)NC(=O)C1Cn1c(-c2ccccc2)nc2ccccc21 (stereo not given)
inactive: [1] 109% | [2] 96.3% | [3] 98.6% | [4] 80.8% | [5] 121% | [6] 100% | [7] 90.4% | [8] 70.7% | [9] 97.1% | [10] 96.5%

Cc1nn(-c2ccccc2)c(Oc2ccc(Cl)cc2)c1/C=N\N=c1/sc2ccccc2n1C
inactive: [1] 78.1% | [2] 85.5% | [3] 88.4% | [4] 62.1% | [5] 117% | [6] 93.9% | [7] 81.3% | [8] 92.2% | [9] 86.8% | [10] 74.1%

COc1ccc(C2=NN(C(=O)c3cc(OC)c(OC)c(OC)c3)C(c3ccc(Cl)cc3)C2)cc1OC (stereo not given)
inactive: [1] 39.5% | [2] 53.4% | [3] 39.5% | [4] 34.4% | [5] 25.4% | [6] 43.3% | [7] 26.6%
active: [8] -1.72% | [9] -2.55% | [10] 9.1%

CCc1ccccc1-n1c(N)c(C#N)c(-c2ccc(N(C)C)cc2)c(C#N)c1=O
inactive: [1] 112% | [2] 90.4% | [3] 96.8% | [4] 85.3% | [5] 99.6% | [6] 94.8% | [7] 93.6% | [8] 94.2% | [10] 117%
active: [9] -30.8%

COc1cccc(-c2nc3sccn3c2-c2ccnc(NCCNS(=O)(=O)c3cccc(Cl)c3)c2)c1
inactive: [1] 51.8% | [2] 45.8% | [3] 36.3% | [4] 12.9% | [5] 59.7% | [6] 30.5% | [7] 25.9% | [8] 44.1% | [9] 24% | [10] 30.4%

O=C(/C=C/c1c(Cl)nc2sccn12)c1nccs1
inactive: [1] 80.3% | [2] 97.5% | [3] 89% | [4] 81.8% | [5] 118% | [6] 89.1% | [7] 78.8% | [8] 72.2% | [9] 93.4% | [10] 89.3%

O=C(NCCc1ccc(O)c(O)c1)C12CC3CC(CC(C3)C1)C2
inactive: [1] 66.7% | [2] 111% | [3] 96.7% | [4] 66.2% | [5] 90.3% | [6] 90.7% | [7] 51.5% | [8] 101% | [9] 23.7% | [10] 72.9%

CNC(=O)CCN1CCN(CC/C=C2\c3ccccc3Sc3ccc(Cl)cc32)CC1
inactive: [1] 28.5% | [2] 103% | [3] 95.5% | [4] 53.9% | [5] 81.4% | [6] 94.3% | [7] 94% | [8] 74.5% | [9] 90.2% | [10] 50.9%

COc1ccc(C2CC(c3cccc(OC)c3)=NN2C(=O)c2cc(OC)c(OC)c(OC)c2)cc1 (stereo not given)
active: [8] -0.548% | [9] 8.7% | [10] 9.31%
inactive: [1] 35.9% | [2] 46.5% | [3] 39.6% | [4] 27.4% | [5] 36.8% | [6] 46.9% | [7] 23.6%

CCOC(=O)C/C(C)=N\NC(=O)c1ccncc1
inactive: [1] 120% | [2] 89.6% | [3] 99.9% | [4] 101% | [5] 95.8% | [6] 103% | [7] 52.4% | [8] 96.8% | [9] 99.7% | [10] 93.9%

NC(N)=NN=C(c1ccccc1)c1ccccc1
inactive: [1] 39.3% | [2] 65.3% | [3] 51.3% | [4] 63.6% | [5] 46.1% | [6] 48.1% | [7] 50.4% | [8] 34% | [9] 27.7% | [10] 31.8%

NCCCNc1nc2ccccc2c2c(=O)c3cccc(Cl)c3sc12
active: [4] 3.93% | [6] 7.6% | [9] 2.48% | [10] -23.4%
inactive: [1] 99.4% | [2] 31.2% | [3] 21.1% | [5] 58% | [7] 17.1% | [8] 65.2%

COc1ccc2[nH]c(O)c(C(=Nc3ccc(N(C)C(=O)CN4CCN(C)CC4)cc3)c3ccccc3)c2c1
inactive: [1] 33.2% | [2] 52.3% | [3] 20% | [4] 18.8% | [5] 51.8% | [6] 25.3% | [7] 24.6% | [9] 23.2% | [10] 14.6%
active: [8] -11.3%

CN1C(=O)N(C)C2C1NN=c1s/c(=C\c3ccccc3)c(=O)n12 (stereo not given)
inactive: [1] 48.4% | [2] 78.5% | [3] 50.1% | [4] 44.8% | [5] 10% | [6] 29.4% | [7] 33.5% | [9] 42.2% | [10] 58.1%
active: [8] 4.23%

CC(C)(C)CC(C)(C)Nc1c(-c2ccncc2)nc2cnccn12
inactive: [1] 106% | [2] 93.1% | [3] 102% | [4] 86.7% | [5] 99.2% | [6] 87.7% | [7] 80.6% | [8] 90.9% | [9] 91.6% | [10] 94.1%

COc1ccccc1N1C(=O)/C(=C/C2=Cc3ccccc3OC2)SC1=S
inactive: [1] 110% | [2] 95.3% | [3] 97.4% | [4] 88.3% | [5] 84.3% | [6] 96.9% | [7] 85.2% | [8] 40.7% | [9] 90.5% | [10] 94.6%

COc1ccc(-c2c(N)n[nH]c2-c2ccc(Cl)cc2O)cc1OC
inactive: [1] 78.7% | [2] 109% | [3] 52.4% | [4] 74% | [5] 102% | [6] 96.1% | [7] 90.5% | [8] 86.6% | [9] 69.1% | [10] 107%

O=S(=O)(O)c1ccc(N/N=C/c2ccccc2Cl)cc1
inactive: [1] 102% | [2] 116% | [3] 106% | [4] 82.7% | [5] 104% | [6] 99.6% | [7] 89.8% | [8] 100% | [9] 95.4% | [10] 103%

CCN(CC)S(=O)(=O)c1cccc(-c2ccc3c(NC(=O)C4CC4)n[nH]c3c2)c1
active: [1] -16.9% [6.25 µM] | [8] 9.92% [6.25 µM]
inactive: [2] 27.5% [6.25 µM] | [3] 38.8% [6.25 µM] | [4] 36% [6.25 µM] | [5] 35.4% [6.25 µM] | [6] 27.2% [6.25 µM] | [7] 37.7% [6.25 µM] | [9] 17.6% [6.25 µM] | [10] 10.4% [6.25 µM]

CC(=O)c1nc(Nc2ccc(C)cc2)sc1C
inactive: [1] 102% | [2] 74.4% | [3] 102% | [4] 81.6% | [5] 120% | [6] 102% | [7] 87.9% | [8] 66.2% | [9] 95.6% | [10] 96.1%

CCCCCCCCCCCCCCCCCC1=NCCN1CCOC1=C(Cl)C(=O)c2ccccc2C1=O
active: [7] 8.77%
inactive: [1] 85.3% | [2] 86.7% | [3] 78.9% | [4] 42.6% | [5] 78.9% | [6] 30.2% | [8] 99.7% | [9] 57% | [10] 71.7%

CCCCCCCCCOc1c(OC)cc(C2CC(=O)Nc3c2c(C)nn3-c2nc3ccccc3[nH]2)cc1OC (stereo not given)
active: [1] -40.4% | [2] -83.5% | [3] -33.3% | [4] -95.5% | [5] 4.51% | [6] -24.6% | [7] -73.2% | [8] -35.3%
inactive: [9] 19.1% | [10] 11.2%
